High-throughput results as filed in PubChem BioAssay.
hcDAF12 agonist: H. contortus DAF-12 nuclear receptor activators, primary screen, cell-based, luminescence, HEK293, lit1-tk-luc reporter | activation, % at 6.8 µM | AID 652067, 2013 | HEK293 hcDAF-12 lit1-tk-luc reporter; 0% DMSO, 100% Δ7-dafachronic acid | hit rate 1.4% among 370,000;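 active = activation above the mean of all tested compounds plus 3 SD, cut at about 5.5% in these data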
DAX1 StAR inh: DAX1 (NR0B1) inhibitors on StAR promoter, primary screen, cell-based, luminescence, SF-1 (NR5A1), full-length DAX-1 | HEK293T StAR-luciferase reporter, SF-1/DAX-1 repression relief | inhibition, % at 6.8 µM | hit rate 1.1% among 370,000 | AID 652010, 2013;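 active = inhibition above the mean over all tested compounds plus 3 SD, cut at about 3.6% in these data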;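 note: higher inhibition means more luminescence from relief of DAX-1 repression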
Wnt act: Wnt/beta-catenin pathway activators, primary screen, cell-based, plate reader, single point; Wnt/beta-catenin reporter cell assay, activator; activation, % at 9.35 µM; hit rate 1.2% among 300,000; AID 743398, 2014; in the data active = activation above about 30%, passing the limit was not always enough; inconclusive = no clear call, values can overlap the other calls
esBAF inh: Bmi1 luciferase reporter increase in mESCs, primary screen, esBAF inhibitor project, mouse ES cells, Bmi1 luciferase knock-in, single point | hit rate 2% among 350,000 | reporter increase, % at 12.5 µM | 24 h; 100% = twice the neutral-well signal; in the data active = activation above about 40%; inconclusive = no clear call, values can overlap the other calls;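 note: a rise in the Bmi1 reporter signal indicates esBAF inhibition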
hgDAF-12 ag: H. glycines DAF-12 receptor agonists, primary screen, cell-based, luminescence, HEK293, GAL4 fusion, UAS-luciferase. Nuclear hormone receptor DAF-12 (Heterodera glycines), GAL4 fusion. HEK293 GAL4-hgDAF12 UAS-luciferase reporter, agonist luminescence; normalized to butyrate control. AID 687014, 2013. hit rate 1.8% among 370,000. activation, % at 6.8 µM;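 active = activation above a cutoff set at the mean of all screened compounds plus 3 SD, cut at about 10% in these data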
ssDAF-12 act: S. stercoralis DAF-12 nuclear receptor activators, primary screen, cell-based, luminescence, HEK293, GRIP1 co-expression, lit1-tk-luc | Nuclear hormone receptor DAF-12 (Strongyloides stercoralis) | HEK293 ssDAF-12/GRIP1 lit1-tk-luc reporter; % of 3 µM dafachronic acid response | activation, % at 6.8 µM | hit rate 1% among 370,000;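 active = activation above the mean over all tested compounds plus 3 SD, cut at about 0.9% in these data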
Hits are given with their value; i = inactive; ? = inconclusive; nt = no result given. Shown are actives, neighbours in structure and some others; about 4.2% of the full set was active somewhere.

SMILES | hcDAF12 agonist | DAX1 StAR inh | Wnt act | esBAF inh | hgDAF-12 ag | ssDAF-12 act
Cc1csc(NC(=O)c2ccc(N3CCCC3=O)cc2)n1 | i | i | 35 | nt | i | i
N/C(=N\OC(=O)c1ccc(Br)cc1)c1ccccc1 | i | i | nt | i | 11.9 | i
COc1ccccc1Cc1c(-c2ccc(C#N)cc2)nc2ccc(Br)cn12 | 6.0 | i | i | i | i | i
Oc1ccccc1/C=N/NC(=S)NC1CC2C=CC1C2 (configuration not stated) | i | i | i | i | i | i
Cc1ccc(NC(=O)N2CCCCCC2)cc1 | i | 3.9 | i | i | i | i
Cc1cccc(NC(=O)/C(C#N)=C/c2ccc[nH]2)c1C | i | i | i | 48.8 | i | i
CCOc1ccc(Nc2nc(-c3cccnc3)cs2)cc1 | i | i | i | 50 | i | i
O=C(C[C@H]1C=C[C@H](NC(=O)Nc2ccc(F)cc2)[C@H](CO)O1)NCc1cccc(F)c1 | nt | nt | nt | i | nt | nt
O=C(Nc1ccc2c(c1)oc1ccccc12)N1CCOCC1 | i | i | nt | 60 | i | i
COc1cccc(/C=N/N=C(\N)c2nonc2N)c1O | i | i | ? | nt | 13 | i
CC(C)c1ccc(NC(=O)N2CCOCC2)cc1 | i | i | i | 45 | i | i
COC(=O)Nc1nc2c(C)cccc2s1 | i | i | i | i | i | i
O=C(OCC#CCSc1nnc(-c2ccc(Br)cc2)o1)c1cccs1 | i | i | i | nt | i | 1.0
COc1ccc(-c2ccc3sc4ccccc4c(=O)c3c2)cn1 | i | i | 39 | i | 10 | i
CNC(=O)C[C@H]1CC[C@H]2[C@@H](COc3ccc(NC(=O)Nc4ccccc4OC)cc3C(=O)N2C)O1 | nt | nt | nt | i | nt | nt
CNC[C@H]1OCCCC[C@@H](C)Oc2ccc(NS(=O)(=O)c3cn(C)cn3)cc2C(=O)N([C@H](C)CO)C[C@H]1C | nt | nt | nt | i | nt | nt
COc1ccc(S(=O)(=O)N(C)C[C@H]2Oc3c(NC(=O)c4ccc(-c5nccs5)cc4)cccc3C(=O)N([C@@H](C)CO)C[C@H]2C)cc1 | nt | nt | nt | i | nt | nt
CC(=O)N1[C@H](C(=O)N2CCc3ccccc3C2)[C@@H](CO)[C@@H]2Cn3c(ccc(-c4cccnc4)c3=O)[C@@H]21 | nt | nt | nt | i | nt | nt
O=C(Nc1cccnc1Cl)c1cc(-c2ccco2)on1 | i | i | 58.5 | 45.7 | 13.0 | i
Cc1cc(N2CCOCC2)ccc1/C=C\[N+](=O)[O-] | i | i | i | nt | i | 16
Cc1ccc2sc(NC(=O)C3CC3)nc2c1C | i | i | i | 63.4 | i | i
CCC(CC)NC(=O)Cc1ccccc1[N+](=O)[O-] | 5.6 | i | nt | nt | i | i
CO[C@H]1CN(C)C(=O)c2ccc(NC(=O)c3cc(C)on3)cc2OC[C@@H](C)N(C)C[C@@H]1C | nt | nt | nt | i | nt | nt
COCn1c(-c2ccc(OC)c(OC)c2)nc2ccccc21 | i | i | nt | 47 | i | i
O=C(NC1CCCCC1)c1ccc(-c2cn[nH]c2)c2ccoc12 | i | i | i | 53 | 13 | i
SMILES | hcDAF12 agonist | DAX1 StAR inh | Wnt act | esBAF inh | hgDAF-12 ag | ssDAF-12 act
Cn1nnc2cc(C(=O)Nc3ccccc3)ccc21 | i | i | i | i | 11 | 0.9
CCCNS(=O)(=O)c1ccc(NC(=O)c2ccccn2)cc1 | i | i | nt | nt | i | i
COCC#Cc1cnc2c(c1)C(=O)N([C@H](C)CO)C[C@@H](C)[C@@H](CN(C)C(=O)NC1CCCC1)O2 | nt | nt | nt | i | nt | nt
O=C1/C(=C\c2ccc([N+](=O)[O-])cc2)CCc2ccccc21 | i | i | i | nt | 11 | i
CCc1ccc(-c2ccc(SCc3ccccn3)nn2)cc1 | i | i | i | 63 | i | i
Cc1cccc(NC(=O)CCNC(=O)c2ccc(Br)cc2)c1 | i | i | i | 54 | i | i
Fc1ccc(-c2ccc3nccn3c2)cc1Cl | i | i | i | i | i | i
CCn1cc(SCC(=O)N2CCOCC2)c2ccccc21 | i | i | i | 51.6 | i | i
C=CCSC1=NNC(c2ccc(C(C)(C)C)cc2)=NN1 | i | i | i | 63 | i | i
O=C(CCc1ccccc1)Nc1ccccc1C(F)(F)F | i | i | i | i | i | i
CCOC(=O)c1[nH]c2ccccc2c1NC(=O)CC(C)C | i | i | i | i | i | i
O=C(NCCN1CCC(n2c(=O)[nH]c3ccccc32)CC1)c1cccc(Cl)c1 | i | i | i | nt | 19 | i
COc1cccc(-c2ccc3n(c2=O)C[C@H]2[C@H](CO)[C@@H](C(=O)N4CCOCC4)N[C@@H]32)c1 | nt | nt | nt | i | nt | nt
N/C(=N\NC(=O)c1ccccc1)c1cc2ccccc2oc1=O | i | i | i | nt | 12 | i
O=C(c1cccs1)N1CCN(c2nc3c(F)cc(F)cc3s2)CC1 | i | i | i | 43 | i | i
O=C(N/N=C/C=C\c1ccccc1[N+](=O)[O-])c1ccccn1 | i | i | i | nt | 10.7 | i
Cc1ccc(S(=O)(=O)Nc2ccc3c(c2)CC(=O)N([C@H](C)CO)C[C@@H](C)[C@H](CN(C)C(=O)Nc2ccc(C(F)(F)F)cc2)O3)cc1 | nt | nt | nt | i | nt | nt
COc1cccc2oc3cc(C#CC4(O)CCCCC4)ccc3c(=O)c12 | 5.8 | 4.0 | i | i | i | i
O=[N+]([O-])c1cccc(NC(=S)N2CCc3ccccc3C2)c1 | i | i | i | 58 | i | i
CCn1c2ccccc2c2cc(/C(C)=N/O)ccc21 | i | i | i | i | i | i
COc1ccccc1N1Cc2ccc(OC)c(OC)c2C1=O | i | i | i | i | i | i
O=C(O)CCc1ccc(-c2ccccc2)n1-c1cccc(C(=O)O)c1 | i | i | ? | i | i | i
CNC(=O)C[C@@H]1CC[C@H]2[C@H](COc3ccc(NC(=O)C(C)C)cc3C(=O)N2C)O1 | nt | nt | nt | i | nt | nt
Cc1ccccc1OCCCCn1cnc2ccccc21 | i | i | nt | i | i | i
CCOc1ccc(NC(=O)CCCn2c(=S)[nH]c3ccsc3c2=O)cc1 | i | i | i | nt | i | i
O=C(NCCc1ccc(F)cc1)Nc1ccc2c(c1)OCO2 | i | i | 48 | nt | i | i
Nc1ccc2nc(SCC(=O)c3ccccc3)sc2c1 | i | i | i | i | i | 1.3
